{
  "source": "PubChem BioAssay AID1159580",
  "about": "(chemical genetic matrix, 2015)",
  "assay": "chemical genetic growth profiling, strain panel (AID 1159580);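 also: tested at 20 µM; growth read once vehicle control cultures reached saturation at 30 °C; 1 = growth at the plate median or of vehicle wells; lower values mean less growth of the strain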",
  "conditions": "S. cerevisiae deletion strains, growth OD",
  "note": "Several values for one entry are separate records, joined by “and”; a condition that tells them apart may be missing. Equal values may be shown once. About 2,000 (36%) of roughly 5,500 compounds were called active. Roughly 18% stayed inconclusive and do not appear here. The list shows a part of the results. A number with no mark means an inactive call. Rule as the data show it: active = normalized growth mostly below about 0.91 (no sharp cut-off); inconclusive = no clear call, values can overlap the other calls; inactive = mostly above about 0.92.",
  "data": [
    {"compound": "CC12CCCC(O)(C1)C1CC(C)(C)C1CC2", "note": "(configuration not stated)", "values": [
      {"measurement": "normalized growth", "setting": "locus YAL013W, strain DEP1, hits give low values", "result": 1.02},
      {"measurement": "normalized growth", "setting": "locus YAL021C, strain ccr4, hits give low values", "result": 1},
      {"measurement": "normalized growth", "setting": "locus YAL026C, strain drs2, hits give low values", "result": 1},
      {"measurement": "normalized growth", "setting": "locus YAL030W, strain snc1, hits give low values", "result": 0.985},
      {"measurement": "normalized growth", "setting": "locus YBL061C, strain skt5, hits give low values", "result": 0.993},
      {"measurement": "normalized growth", "setting": "locus YBR009C, strain hhf1, hits give low values", "result": 0.947},
      {"measurement": "normalized growth", "setting": "locus YBR021W, strain FUR4, hits give low values", "result": 1},
      {"measurement": "normalized growth", "setting": "locus YBR023C, strain chs3, hits give low values", "result": 0.951},
      {"measurement": "normalized growth", "setting": "locus YBR171W, strain sec66, hits give low values", "result": 0.987},
      {"measurement": "normalized growth", "setting": "locus YBR229C, strain ROT2, hits give low values", "result": 1},
      {"measurement": "normalized growth", "setting": "locus YBR231C, strain swc5, hits give low values", "result": 0.977},
      {"measurement": "normalized growth", "setting": "locus YBR279W, strain paf1, hits give low values", "result": 0.959},
      {"measurement": "normalized growth", "setting": "locus YCL011C, strain gbp2, hits give low values", "result": 0.965},
      {"measurement": "normalized growth", "setting": "locus YCL016C, strain dcc1, hits give low values", "result": 0.971},
      {"measurement": "normalized growth", "setting": "locus YCL029C, strain bik1, hits give low values", "result": 1},
      {"measurement": "normalized growth", "setting": "locus YCL061C, strain MRC1, hits give low values", "result": 0.962},
      {"measurement": "normalized growth", "setting": "locus YCL069W, strain vba3, hits give low values", "result": 0.998},
      {"measurement": "normalized growth", "setting": "locus YCR088W, strain abp1, hits give low values", "result": 0.993},
      {"measurement": "normalized growth", "setting": "locus YDL005C, strain med2, hits give low values", "result": 1},
      {"measurement": "normalized growth", "setting": "locus YDL035C, strain GPR1, hits give low values", "result": 1},
      {"measurement": "normalized growth", "setting": "locus YDL040C, strain nat1, hits give low values", "result": 0.997},
      {"measurement": "normalized growth", "setting": "locus YDL074C, strain BRE1, hits give low values", "result": 1.03},
      {"measurement": "normalized growth", "setting": "locus YDL101C, strain DUN1, hits give low values", "result": 1.03},
      {"measurement": "normalized growth", "setting": "locus YDL134C, strain PPH21, hits give low values", "result": 1.03},
      {"measurement": "normalized growth", "setting": "locus YDL185W, strain tfp1, hits give low values", "result": 1.02},
      {"measurement": "normalized growth", "setting": "locus YDL192W, strain arf1, hits give low values", "result": 0.984},
      {"measurement": "normalized growth", "setting": "locus YDR001C, strain nth1, hits give low values", "result": 1},
      {"measurement": "normalized growth", "setting": "locus YDR069C, strain doa4, hits give low values", "result": 0.951},
      {"measurement": "normalized growth", "setting": "locus YDR101C, strain arx1, hits give low values", "result": 0.985},
      {"measurement": "normalized growth", "setting": "locus YDR137W, strain rgp1, hits give low values", "result": "0.8 (active)"},
      {"measurement": "normalized growth", "setting": "locus YDR159W, strain sac3, hits give low values", "result": "0.841 (active)"},
      {"measurement": "normalized growth", "setting": "locus YDR162C, strain NBP2, hits give low values", "result": 0.997},
      {"measurement": "normalized growth", "setting": "locus YDR195W, strain ref2", "result": 0.949},
      {"measurement": "normalized growth", "setting": "locus YDR297W, strain sur2, hits give low values", "result": 0.927},
      {"measurement": "normalized growth", "setting": "locus YDR318W, strain mcm21, hits give low values", "result": 1.02},
      {"measurement": "normalized growth", "setting": "locus YDR334W, strain swr1, hits give low values", "result": 1.04},
      {"measurement": "normalized growth", "setting": "locus YDR335W, strain msn5, hits give low values", "result": 1},
      {"measurement": "normalized growth", "setting": "locus YDR388W, hits give low values", "result": 1.01},
      {"measurement": "normalized growth", "setting": "locus YDR392W, strain spt3, hits give low values", "result": "0.37 (active)"},
      {"measurement": "normalized growth", "setting": "locus YDR502C, strain sam2, hits give low values", "result": 1.05},
      {"measurement": "normalized growth", "setting": "locus YEL003W, strain gim4, hits give low values", "result": 0.942},
      {"measurement": "normalized growth", "setting": "locus YEL037C, strain rad23, hits give low values", "result": 1},
      {"measurement": "normalized growth", "setting": "locus YEL061C, strain CIN8 (second series), hits give low values", "result": 1},
      {"measurement": "normalized growth", "setting": "locus YEL061C, strain CIN8, hits give low values", "result": 1},
      {"measurement": "normalized growth", "setting": "locus YER015W, strain faa2, hits give low values", "result": 1.01},
      {"measurement": "normalized growth", "setting": "locus YER016W, strain bim1, hits give low values", "result": 0.995},
      {"measurement": "normalized growth", "setting": "locus YER110C, hits give low values", "result": 1.02},
      {"measurement": "normalized growth", "setting": "locus YER111C, strain swi4, hits give low values", "result": 1},
      {"measurement": "normalized growth", "setting": "locus YER155C, strain BEM2 (second series), hits give low values", "result": "0.795 (active)"},
      {"measurement": "normalized growth", "setting": "locus YER155C, strain BEM2, hits give low values", "result": 0.994},
      {"measurement": "normalized growth", "setting": "locus YER167W, strain BCK2, hits give low values", "result": 0.992},
      {"measurement": "normalized growth", "setting": "locus YFR010W, strain ubp6, hits give low values", "result": 0.979},
      {"measurement": "normalized growth", "setting": "locus YGL078C, strain dbp3, hits give low values", "result": 1.05},
      {"measurement": "normalized growth", "setting": "locus YGL086W, strain mad1, hits give low values", "result": 1.02},
      {"measurement": "normalized growth", "setting": "locus YGL167C, strain pmr1, hits give low values", "result": 0.999},
      {"measurement": "normalized growth", "setting": "locus YGL173C, strain kem1, hits give low values", "result": 0.977},
      {"measurement": "normalized growth", "setting": "locus YGL227W, strain vid30, hits give low values", "result": 0.998},
      {"measurement": "normalized growth", "setting": "locus YGL240W, strain doc1, hits give low values", "result": 0.915},
      {"measurement": "normalized growth", "setting": "locus YGL248W, strain PDE1, hits give low values", "result": 1.03},
      {"measurement": "normalized growth", "setting": "locus YGL253W, strain hxk2, hits give low values", "result": 0.991},
      {"measurement": "normalized growth", "setting": "locus YGR135W, strain pre9, hits give low values", "result": 1.08},
      {"measurement": "normalized growth", "setting": "locus YGR252W, strain gcn5, hits give low values", "result": 1.09},
      {"measurement": "normalized growth", "setting": "locus YHR013C, strain ard1, hits give low values", "result": 1.01},
      {"measurement": "normalized growth", "setting": "locus YHR027C, strain rpn1, hits give low values", "result": 1},
      {"measurement": "normalized growth", "setting": "locus YHR030C, strain SLT2, hits give low values", "result": 0.945},
      {"measurement": "normalized growth", "setting": "locus YHR079C, strain IRE1 (second series), hits give low values", "result": 1.01},
      {"measurement": "normalized growth", "setting": "locus YHR079C, strain IRE1, hits give low values", "result": 0.971},
      {"measurement": "normalized growth", "setting": "locus YHR094C, strain hxt1, hits give low values", "result": 1.01},
      {"measurement": "normalized growth", "setting": "locus YHR129C, strain ARP1, hits give low values", "result": 1.01},
      {"measurement": "normalized growth", "setting": "locus YHR142W, strain chs7, hits give low values", "result": 0.923},
      {"measurement": "normalized growth", "setting": "locus YHR200W, strain rpn10, hits give low values", "result": 1.04},
      {"measurement": "normalized growth", "setting": "locus YIL066C, strain RNR3, hits give low values", "result": 1.01},
      {"measurement": "normalized growth", "setting": "locus YIL073C, strain SPO22, hits give low values", "result": 1.03},
      {"measurement": "normalized growth", "setting": "locus YIL125W, strain kgd1, hits give low values", "result": 1.01},
      {"measurement": "normalized growth", "setting": "locus YIR030C, strain dcg1, hits give low values", "result": 1.01},
      {"measurement": "normalized growth", "setting": "locus YJL092W, strain hpr5, hits give low values", "result": 0.992},
      {"measurement": "normalized growth", "setting": "locus YJL095W, strain BCK1 (second series), hits give low values", "result": 0.934},
      {"measurement": "normalized growth", "setting": "locus YJL095W, strain BCK1, hits give low values", "result": "1.03 and 0.976"},
      {"measurement": "normalized growth", "setting": "locus YJL115W, strain asf1, hits give low values", "result": 1.01},
      {"measurement": "normalized growth", "setting": "locus YJL129C, strain trk1, hits give low values", "result": 0.956},
      {"measurement": "normalized growth", "setting": "locus YJL134W, strain LCB3, hits give low values", "result": 0.995},
      {"measurement": "normalized growth", "setting": "locus YJL154C, strain vps35, hits give low values", "result": 1.01},
      {"measurement": "normalized growth", "setting": "locus YJL164C, strain tpk1, hits give low values", "result": 0.946},
      {"measurement": "normalized growth", "setting": "locus YJL166W, strain qcr8, hits give low values", "result": 0.945},
      {"measurement": "normalized growth", "setting": "locus YJL168C, strain set2, hits give low values", "result": 1.03},
      {"measurement": "normalized growth", "setting": "locus YJL187C, strain SWE1 (second series), hits give low values", "result": 1.04},
      {"measurement": "normalized growth", "setting": "locus YJL187C, strain SWE1, hits give low values", "result": 0.937}
    ]}
  ]
}
